Assay results published in the supplement of paper PMC12494721.
Counter-ions that a name gives are not always drawn.

Legend:
Details in all cases: incubation time: 27 h, anaerobic, 37 °C;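 for the amine columns active = adjusted P below 0.05 in both replicates with a change the same way and a mean fold change under 0.8 or over 1.25; inactive = the rest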
[1] = tested on: Clostridium sporogenes DSM 1664; experiment: growth (OD595) fold change vs plate DMSO controls (fold change (ratio)); higher = more growth
Outline: (§1)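 Anaerobic 27 h, 37 °C mGAM 96-well cultures were shaken, then read for absorbance at 595 nm. Values were blank-subtracted and corrected for compound background using 20 µM compound solutions in water. A calibration factor of 5 converted them to OD. Growth is the fold change versus the median of plate DMSO controls. Fold changes above 1.5 were set to NA, and values are the mean of 2 biological replicates.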

[2] = tested on: Escherichia coli IAI1; experiment: as above
Outline: as §1

[3] = tested on: Klebsiella aerogenes DSM 30053; experiment: as above
Outline: as §1

[4] = tested on: Ruminococcus gnavus DSM 108212; experiment: as above
Outline: as §1

[5] = tested on: Klebsiella aerogenes DSM 30053; experiment: fold change of Histamine concentration vs plate DMSO controls (fold change (ratio)); higher = more amine produced, active = hit call of the paper (significant change in both replicates, either direction)
Outline: (§2)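 Each value is the fold change relative to DMSO-only wells on the same plate. Four gut bacterial strains were grown anaerobically in mGAM at 37 °C for 27 h in 80 µL wells, starting at OD 0.1 before a 1:1 dilution, with compounds at 20 µM final (sweeteners 50 µM). Whole cultures were extracted with cold acetonitrile/methanol containing 0.1% formic acid, centrifuged, and amines were quantified by LC–triple-quadrupole MS (dynamic MRM) against external calibration curves with within-batch drift correction. Values are means of 2 biological replicates.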

[6] = tested on: Clostridium sporogenes DSM 1664; experiment: fold change of Tryptamine concentration vs plate DMSO controls (fold change (ratio)); higher = more amine produced, active = hit call of the paper (significant change in both replicates, either direction)
Outline: as §2

[7] = tested on: Ruminococcus gnavus DSM 108212; experiment: as above
Outline: as §2

[8] = tested on: Escherichia coli IAI1; experiment: fold change of Putrescine concentration vs plate DMSO controls (fold change (ratio)); higher = more amine produced, active = hit call of the paper (significant change in both replicates, either direction)
Outline: as §2

[9] = tested on: Klebsiella aerogenes DSM 30053; experiment: as above
Outline: as §2

[10] = tested on: Escherichia coli IAI1; experiment: fold change of Cadaverine concentration vs plate DMSO controls (fold change (ratio)); higher = more amine produced, active = hit call of the paper (significant change in both replicates, either direction)
Outline: as §2

[11] = tested on: Klebsiella aerogenes DSM 30053; experiment: as above
Outline: as §2

[12] = tested on: Ruminococcus gnavus DSM 108212; experiment: fold change of 2-Phenylethylamine concentration vs plate DMSO controls (fold change (ratio)); higher = more amine produced, active = hit call of the paper (significant change in both replicates, either direction)
Outline: as §2

Structure (SMILES)	growth [1]	growth [2]	growth [3]	growth [4]	fold change of Histamine concentration [5]	fold change of Tryptamine concentration [6]	fold change of Tryptamine concentration [7]	fold change of Putrescine concentration [8]	fold change of Putrescine concentration [9]	fold change of Cadaverine concentration [10]	fold change of Cadaverine concentration [11]	fold change of 2-Phenylethylamine concentration [12]
CN1C2CCCC1CC(NC(=O)c1nn(C)c3ccccc13)C2 (stereo not drawn) [Granisetron] (20 µM)	1.04	1.02	1.01	1.04	1.02 (inactive)	1.04 (inactive)	1.07 (inactive)	1.05 (inactive)	1 (inactive)	0.999 (inactive)	1.01 (inactive)	1.08 (inactive)
COc1cccc2c1C(=O)c1c(O)c3c(c(O)c1C2=O)C[C@@](O)(C(=O)CO)C[C@@H]3O[C@H]1C[C@H](N)[C@H](O)[C@H](C)O1 [Doxorubicin hydrochloride] (20 µM)	0.843	1.02	1.03	1.25	1.04 (inactive)	0.956 (inactive)	0.963 (inactive)	0.958 (inactive)	0.982 (inactive)	1.03 (inactive)	1.02 (inactive)	0.943 (inactive)
CNS(=O)(=O)Cc1ccc2[nH]cc(CCN(C)C)c2c1 [Sumatriptan succinate] (20 µM)	1.11	0.977	1.21	0.976	0.809 (inactive)	1.05 (inactive)	1.01 (inactive)	0.895 (inactive)	0.992 (inactive)	1.03 (inactive)	1.03 (inactive)	1.06 (inactive)
NS(=O)(=O)c1cc2c(cc1Cl)NCNS2(=O)=O [Hydrochlorothiazide] (20 µM)	0.895	1.06	0.998	1.03	1.06 (inactive)	0.949 (inactive)	1.11 (inactive)	1.04 (inactive)	1 (inactive)	0.915 (inactive)	1.11 (inactive)	1.27 (active)
C=CCc1ccccc1OCC(O)CNC(C)C (stereo not drawn) [Alprenolol hydrochloride] (20 µM)	0.992	0.97	0.955	0.856	1.05 (inactive)	1.07 (inactive)	1.08 (inactive)	0.934 (inactive)	0.985 (inactive)	1.01 (inactive)	0.998 (inactive)	0.998 (inactive)
CCN(CC)CCOC(=O)C1(C2CCCCC2)CCCCC1 [Dicyclomine hydrochloride] (20 µM)	0.883	0.966	0.998	0.659	1.01 (inactive)	0.991 (inactive)	0.845 (inactive)	0.988 (inactive)	1.01 (inactive)	1 (inactive)	1 (inactive)	0.815 (inactive)
CC(CN1c2ccccc2Sc2ccccc21)N(C)C (stereo not drawn) [Promethazine hydrochloride] (20 µM)	0.924	0.819	1.04	0.948	0.964 (inactive)	0.997 (inactive)	1.01 (inactive)	0.858 (inactive)	0.972 (inactive)	1.05 (inactive)	1.02 (inactive)	1.06 (inactive)
CC(C)(C)NC[C@H](O)COc1nsnc1N1CCOCC1 [Timolol maleate salt] (20 µM)	1	1.03	1.02	1.01	1.04 (inactive)	1.03 (inactive)	0.991 (inactive)	1.12 (inactive)	1.01 (inactive)	1.02 (inactive)	1 (inactive)	0.997 (inactive)
COc1ccc(CC(C)NCC(O)c2ccc(O)c(NC=O)c2)cc1 (stereo not drawn) [Formoterol fumarate] (20 µM)	1.13	1.21	1.11	1.3	0.864 (inactive)	1.03 (inactive)	1.1 (inactive)	1.03 (inactive)	0.951 (inactive)	0.91 (inactive)	1.09 (inactive)	1.11 (inactive)
CCS(=O)(=O)CCn1c([N+](=O)[O-])cnc1C [Tinidazole] (20 µM)	0	0.988	0.99	0.176	0.852 (inactive)	0.0351 (active)	0.0414 (active)	1.01 (inactive)	0.977 (inactive)	1.04 (inactive)	0.993 (inactive)	0.0315 (active)
CCC(=O)O[C@]1(C(=O)CCl)[C@@H](C)C[C@H]2[C@@H]3CCC4=CC(=O)C=C[C@]4(C)[C@@]3(F)[C@@H](O)C[C@@]21C [Clobetasol propionate] (20 µM)	1.36	1.06	1.06	0.908	0.98 (inactive)	1.02 (inactive)	0.96 (inactive)	0.988 (inactive)	1.02 (inactive)	1.01 (inactive)	0.999 (inactive)	0.936 (inactive)
CC(C)(C)C(=O)OCOC(=O)[C@@H]1N2C(=O)[C@@H](NC(=O)[C@H](N)c3ccccc3)[C@H]2SC1(C)C [Pivampicillin] (20 µM)	0	0.949	0.986	0	1.04 (inactive)	0.0632 (active)	0.0656 (active)	1.01 (inactive)	1 (inactive)	0.968 (inactive)	0.976 (inactive)	0.0585 (active)
CCOC(=O)[C@H](CCc1ccccc1)N[C@@H](C)C(=O)N1CCC[C@H]1C(=O)O [Enalapril maleate] (20 µM)	1.07	1.07	1.05	1.15	0.936 (inactive)	1 (inactive)	1.09 (inactive)	1.03 (inactive)	0.959 (inactive)	0.967 (inactive)	1.02 (inactive)	1.1 (inactive)
CCCCC[C@H](O)/C=C/[C@H]1[C@H](O)CC(=O)[C@@H]1CCCCCCC(=O)O [Alprostadil] (20 µM)	1.02	0.977	1.01	1.01	1.08 (inactive)	0.957 (inactive)	0.987 (inactive)	1.05 (inactive)	1.01 (inactive)	1.01 (inactive)	0.997 (inactive)	0.985 (inactive)
Cc1ccc(C)c(OCCCC(C)(C)C(=O)O)c1 [Gemfibrozil] (20 µM)	1.11	1.01	1.07	0.931	1.02 (inactive)	1.01 (inactive)	1.05 (inactive)	0.995 (inactive)	1.02 (inactive)	0.968 (inactive)	0.994 (inactive)	1.03 (inactive)
C[N+](C)(C)CCOC(N)=O [Carbachol chloride] (20 µM)	0.948	1	0.997	1.09	1.01 (inactive)	1.07 (inactive)	1.09 (inactive)	0.986 (inactive)	0.983 (inactive)	0.957 (inactive)	1.01 (inactive)	1.11 (inactive)
Cc1cn([C@H]2C[C@H](N=[N+]=[N-])[C@@H](CO)O2)c(=O)[nH]c1=O [Zidovudine] (20 µM)	0.921	0.825	0.946	1.45	1.12 (inactive)	1.04 (inactive)	1.02 (inactive)	0.549 (inactive)	1.07 (inactive)	1.79 (inactive)	0.981 (inactive)	1.11 (inactive)
Oc1cc(O)c2c(c1)O[C@H](c1ccc(O)c(O)c1)[C@@H](O)C2 [Cianidanol] (20 µM)	1.04	0.998	0.998	1.06	1.03 (inactive)	1.26 (active)	0.867 (inactive)	0.977 (inactive)	0.95 (inactive)	0.859 (inactive)	0.993 (inactive)	0.978 (inactive)
O=C1O[C@H]([C@@H](O)CO)C(O)=C1O [Ascorbic acid] (20 µM)	1.01	1.03	0.981	0.975	1.08 (inactive)	1.05 (inactive)	1.06 (inactive)	1.01 (inactive)	0.978 (inactive)	1.03 (inactive)	1.04 (inactive)	1.03 (inactive)
CCOc1ccc(NC(N)=O)cc1 [(4-Ethoxyphenyl)urea] (50 µM)	1.13	0.949	0.994	1.09	0.964 (inactive)	0.979 (inactive)	0.999 (inactive)	0.971 (inactive)	0.986 (inactive)	1.11 (inactive)	1.01 (inactive)	0.947 (inactive)
Cc1nnc(NS(=O)(=O)c2ccc(N)cc2)s1 [Sulfamethizole] (20 µM)	0.987	1.05	1.06	1.12	0.935 (inactive)	0.928 (inactive)	0.884 (inactive)	0.961 (inactive)	0.981 (inactive)	1.03 (inactive)	0.995 (inactive)	0.815 (inactive)
NC(=O)C(c1ccccc1)(c1ccccc1)[C@@H]1CCN(CCc2ccc3c(c2)CCO3)C1 [Darifenacin hydrobromide] (20 µM)	1.04	0.975	1.02	0.96	0.873 (inactive)	1.19 (inactive)	1.1 (inactive)	0.943 (inactive)	1.05 (inactive)	0.961 (inactive)	1.15 (inactive)	1.25 (inactive)
CCCCCCCCCCCCCCCC[N+](C)(C)CCN(Cc1ccc(OC)cc1)c1ncccn1 [Thonzonium bromide] (20 µM)	0.856	1.04	1.02	1	1.04 (inactive)	0.673 (active)	0.742 (active)	1.06 (inactive)	1 (inactive)	0.984 (inactive)	0.995 (inactive)	0.782 (inactive)
O=[N+]([O-])c1ccc(O)c2ncccc12 [Nitroxoline] (20 µM)	1.24	0.52	0.522	0.97	0.93 (inactive)	0.897 (inactive)	0.693 (active)	0.496 (active)	0.894 (inactive)	1.49 (active)	0.948 (inactive)	0.766 (inactive)
